According to ChEMBL document CHEMBL3433997, “St. Jude Leishmania screening dataset” (2016):

Key:
Format in all cases: functional
[1] = target: Solute carrier family 2, facilitated glucose transporter member 1 (Homo sapiens) (UniProt P11166); assay: ST_JUDE_LEISH: Cytotoxicity at 2uM final concentration against transgenic Leishmania Mexicana promastigotes LmGLUT1 that are glucose transport deficient and complemented with the human glucose transporter GLUT1. Activity is measured by DNA content using SYBR green in vitro
Solute carrier family 2, facilitated glucose transporter member 1 (Homo sapiens), sequence (P11166 whole entry): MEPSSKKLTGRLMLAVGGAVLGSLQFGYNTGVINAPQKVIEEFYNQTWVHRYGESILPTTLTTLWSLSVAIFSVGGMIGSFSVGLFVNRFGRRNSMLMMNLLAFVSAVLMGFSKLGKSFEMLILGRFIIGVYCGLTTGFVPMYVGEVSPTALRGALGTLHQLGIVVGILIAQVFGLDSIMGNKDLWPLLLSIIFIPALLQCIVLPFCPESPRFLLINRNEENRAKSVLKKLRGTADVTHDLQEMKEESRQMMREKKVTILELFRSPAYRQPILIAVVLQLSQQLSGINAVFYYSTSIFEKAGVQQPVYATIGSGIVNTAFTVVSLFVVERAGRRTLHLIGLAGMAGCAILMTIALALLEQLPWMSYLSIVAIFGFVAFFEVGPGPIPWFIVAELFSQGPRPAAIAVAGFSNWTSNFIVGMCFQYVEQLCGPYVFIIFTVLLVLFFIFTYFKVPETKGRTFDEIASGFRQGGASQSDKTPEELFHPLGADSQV

[2] = target: Hexose transporter 1 (Plasmodium falciparum) (UniProt O97467); assay: ST_JUDE_LEISH: Cytotoxicity at 2uM final concentration against transgenic Leishmania Mexicana promastigotes LmPfHT that are glucose transport deficient and complemented with the Plasmodium falciparum hexose transporter. Activity is measured by DNA content using SYBR green in vitro
[3] = target: Glucose transporter (Leishmania mexicana) (UniProt O61059); assay: ST_JUDE_LEISH: Cytotoxicity at 2uM final concentration against transgenic Leishmania Mexicana promastigotes LmGT2 that are glucose transport deficient and complemented with the L. Mexicana glucose transporter 2. Activity is measured by DNA content using SYBR green in vitro

Compound | inhibition [1] [%] | inhibition [2] [%] | inhibition [3] [%]
c1cc(-c2ccc(CNC3CCOCC3)cc2)cc(-c2nc3ccccc3[nH]2)c1 | -0.19 | 1.26 | -2.46
CN(C)CCOc1cc(NC(=O)Nc2ccc3c(c2)CCCC3=O)ccc1I | 5.03 | 7.25 | 4.5
COc1ccc2c(=NN=Cc3ccc(OC)c4ccccc34)cc(C)[nH]c2c1 | 0.09 | 1.71 | 1.11
CC(C)C[C@H](NC(=O)c1cc(-c2ccc(F)cc2)no1)C(=O)O.CC(C)C[C@H](NC(=O)c1conc1-c1ccc(F)cc1)C(=O)O | 1.19 | 2.32 | 2.96
CN(C)CCOc1ccnc2ccc(NC(=O)Cc3ccc(-c4ccncc4)c4ccccc34)cc12 | 1.07 | -0.32 | 7.74
COc1ccc(C2CCN(CCCCNC(=O)c3ccc(NC(=O)c4ccc(Cl)cc4)cc3)CC2)c(OC)c1 | 6.64 | 5.21 | 3.22
Cc1cccc2nc(-c3cccc(-c4cccc(C(=O)NCCc5cn(C)cn5)c4)c3)[nH]c12 | -0.8 | -0.53 | 0.89
COc1ccccc1NC(=O)CSc1nc2cccnc2n1-c1ccccc1OC | 0.89 | 2.24 | 0.14
CCC(C)OC(=O)C1=C(C)NC2=C(C(=O)CC(c3ccc(OC)c(OC)c3)C2)C1c1cccc(O)c1 (centres undefined) | 4.07 | 0.16 | 1.16
COc1ccc2c(c1CCNCCCCNCCc1c(OC)ccc3c1CCCC3)CCCC2 | 47.3 | 61.4 | 52.9
CCCC(=O)Nc1ccc(OCCCN(Cc2cccc(C(F)(F)F)c2)c2ccc(C#N)c(C(F)(F)F)c2)cc1 | 2.19 | 2.43 | 1.64
Clc1cc(Nc2ccnc3ccc(Br)cc23)ccc1Oc1ccc(Cl)c2ccccc12 | 3.45 | 3.8 | 2.81
CCCn1cnc2cc(C(=O)Nc3ccc(-c4cccc(CN(C)C)c4)cc3)ccc2c1=O | 55 | 3.03 | 5.21
O=C(Cc1cccnc1)Nc1cccc(-c2cccc(-c3nc4cc(C(F)(F)F)ccc4[nH]3)c2)c1 | 2.67 | 1.57 | 1.35
CO/C(=C\C=C\c1cc2cc(Cl)c(Cl)cc2[nH]1)C(=O)NCCCNCCN(C)c1ccccc1 | 4.77 | 2.76 | 1.74
CCCc1cc(=O)[nH]c(-n2nc(C)cc2NC(=O)C(CC)c2ccccc2)n1 (centres undefined) | 35 | 38.3 | 4.69
COC(=O)c1cccc(CNCc2ccc(-c3ccc(-c4nc5cccc(C)c5[nH]4)s3)cc2)c1 | 6.31 | 2.96 | 1.56
O=C(Nc1ccc(Cl)cc1)Nc1ccc2c(c1)N1CCN=C1S2 | -0.81 | -1.2 | 5.02
Cc1cc(N[C@@H](Cc2ccccc2)C(=O)NCc2cccc(F)c2)nc(NCCc2cccs2)n1 | 2.6 | 2.99 | 2.23
Cc1cc(CNCC2CCC(CNCCCc3ccccc3)CC2)ccc1O (centres undefined) | 9.97 | 8.79 | 7.65
Cc1ccc(NC(=O)c2cc(Br)cc(N3CCCN(C)CC3)c2)cc1F | -0.54 | 0.36 | -1.29
O=C(Nc1cccc(C(F)(F)F)c1)N1CCOC(CCN2CCC(c3ccccc3)CC2)(c2ccc(Cl)c(Cl)c2)C1 (centres undefined) | 1.69 | 1.44 | 0.72
COc1cccc2c(N/N=C/c3ccc([N+](=O)[O-])cc3)ccnc12 | 11.3 | 6.04 | 1.25

Compound | inhibition [1] [%] | inhibition [2] [%] | inhibition [3] [%]
CCCCc1cc(=O)oc2cc(C)cc(OCc3ccccc3F)c12 | -0.28 | 1.33 | 1.06
CCOc1ccc2c(=NN=Cc3cc(OC)c(OC)cc3OC)cc(C)[nH]c2c1 | 3.1 | 2.65 | -1.87
CCOc1cc(CC)ccc1C1CCN(CCN2CCC(NC(=O)c3ccc(-c4ccc(C#N)cc4)cc3)CC2)CC1 | -0.43 | 0.77 | 1.19
COc1cccc(OC)c1C(=O)N1CCC2(CC1)C(=O)N(CC(=O)NC1CCCCC1)CN2c1ccccc1 | 0.35 | 4.45 | 3.89
O=C(Nc1ccc(Br)cc1)N(CCN1CCOCC1)CC(O)COc1ccc(Cl)c(F)c1 (centres undefined) | -0.94 | -1.53 | 1.5
CC(C)C(=O)NC(c1ccc(Cl)cc1)c1ccc2cccnc2c1O (centres undefined) | 3.14 | 5.18 | 2.63
O=C(Nc1ccc(-c2nc3ccccc3[nH]2)cc1)c1ccc(S(=O)(=O)N2CCc3ccccc32)cc1 | 2.92 | 0.13 | 3.39
CN1CCC(C(=O)N(Cc2ccc(-c3ccc(CNCCc4ccc(S(C)(=O)=O)cc4)cn3)cc2)C2Cc3ccccc3C2)CC1 | 0.67 | -0.29 | -0.85
Clc1ccc(OCCC2CCN(CCCCCCCN3CCC(CCOc4ccc(Cl)c(Cl)c4)CC3)CC2)cc1Cl | 9.59 | 11.4 | 3.47
CCCCN(CCCC)Cc1cc2ccccc2cc1O | 3.46 | 4.13 | -0.3
CS(=O)(=O)c1ccc(CNCc2ccc(-c3cccc(-c4nc5cc(F)ccc5[nH]4)c3)cc2)cc1 | 3.3 | 1.83 | 2.88
CC(CNC(=O)C(c1cc2ccccc2o1)N1CCN(C(c2ccccc2)c2ccccc2)CC1)c1ccccc1 (centres undefined) | 3.49 | 3.31 | 3.92
CN(Cc1ccccc1)C(=O)c1nn(CCCN2CCC(N3CCCC3)CC2)cc1-c1ccc(Cl)c(Cl)c1 | 27.6 | 13.7 | 1.65
O=C(N[C@@H](CC1CCCCC1)C(=O)NCCc1ccc(Cl)c(Cl)c1)c1ccc(O)c(-c2ccc(Cl)c(Cl)c2)c1 | 0.23 | 0.3 | 1.25
N#Cc1ccc(N[C@@H](CC2CCCCC2)C(=O)N[C@@H]2CCCc3ccccc32)c2ccccc12 | 0.46 | 1.88 | 0.82
FC(F)(F)c1ccc2[nH]c(-c3ccc(-c4cccc(CNCCN5CCNCC5)c4)cc3)nc2c1 | 0.53 | -0.94 | -1.87
O=C(Nc1ccc(Cl)c(C(F)(F)F)c1)NC1CCN(CCCCCNC(=O)C2CC2c2ccc(Cl)c(Cl)c2)CC1 (centres undefined) | 7.55 | 9.26 | 6.43
Cc1cc2cc(NC(=O)Nc3ccnc4ccccc34)ccc2n1C | 0.22 | 0.43 | 0.82
CCOC(=O)c1ccc(NC(=O)N[C@@H](Cc2ccccc2)C(=O)NC2CCN(Cc3ccc(O)c(OC)c3)C2)cc1 (some centres undefined) | -2.58 | -1.29 | 3.01
N#Cc1ccc(-c2ccc(C(=O)Nc3ccc4c(c3)CCN(C3CCC3)CC4)nc2)cn1 | 7.75 | 7.17 | 5.21
CN(C)CCCOc1ccc(CN2CC[C@H](NC(=O)c3ccc(Cl)c(Cl)c3)C2)c2ccccc12 | -0.55 | 1.01 | 0.71
C=CCOc1ccc2ccccc2c1CNCCCCCCNCc1c(OCC=C)ccc2ccccc12 | 4.33 | 5.37 | 1.05
CN1CCC(NCc2cccc(-c3cnc(NCc4ccccc4)nc3)c2)CC1 | 0.74 | 2.79 | 1

Compound | inhibition [1] [%] | inhibition [2] [%] | inhibition [3] [%]
O=C(Nc1cc(Cl)cc(Cl)c1)Nc1ccccc1C(=O)NC1CCCCC1 | -0.12 | -1.94 | 0.23
O=C(NCCCCCN1CCC(c2c[nH]c3ccccc23)CC1)Nc1ccc(Br)cc1 | -0.87 | -1.37 | -0.48
CN(C)CCOc1ccc2c(c1)CN(C)CC2c1ccccc1 (centres undefined) | 1.17 | 0.33 | 0.03
O=C(Nc1ccccc1)N(Cc1cccc(-c2cccc(CNCc3ccc4c(c3)OCO4)c2)c1)C1CCN(Cc2ccccc2)CC1 | 0.53 | 1.69 | 2.79
CC(Cc1ccc(CN2CCN(Cc3ccccc3)CC2)cc1)NCC(O)c1cccc(C(F)(F)F)c1 (centres undefined) | 5.03 | 4.18 | 5.25
NC1CCN(c2nc(NCCCc3ccc(O)cc3)nc(NCc3ccccc3-c3ccccc3)n2)CC1 | 0.77 | 0.01 | 1.09
CCOc1cc(CC)ccc1C1CCN(CCN2CCC(NC(=O)c3ccc(-c4ccc(C(C)=O)cc4)cc3)CC2)CC1 | 1.17 | 1.9 | 1.24
CCN(CC)CCCNc1ncc2c(-c3ccc(NC(=O)Nc4cc(C(F)(F)F)ccc4F)c(F)c3)nn(C)c2n1 | -0.37 | -0.41 | -1.03
CN1CCN(Cc2cccc(-c3cc4nccc(Nc5ccc(Oc6ccccc6)cc5)c4cc3Cl)c2)CC1 | -1.94 | 0.9 | 1.01
Cc1noc(C)c1-c1ccc2c(Nc3ccc(C#N)cc3)c(C(N)=O)cnc2c1 | 4.95 | 4.62 | 5
Cc1cc(CN2CC[C@H](NC(=O)c3ccc(Cl)c(Cl)c3)C2)ccc1OCCCN(C)C | -2.61 | -3.17 | -2.57
CC(=O)C=C1CC(=O)N(C[C@@H](O)[C@H]2O[C@@H]3OC(C)(C)O[C@@H]3[C@H]2O)c2ccccc2N1 | 2.82 | 3.82 | 2.35
Cc1cc(N[C@@H](Cc2ccccc2)C(=O)NCc2cccc(F)c2)nc(NCCc2cccnc2)n1 | 10.4 | 12.9 | 12.3
CC[C@]1(C)C[C@@H](NC(=O)NC(=O)c2ccc(OC)cc2)[C@]2(C)[C@H](C)CC[C@]3(CCC(=O)[C@H]32)[C@@H](C)[C@@H]1OC(=O)NC(=O)c1ccc(OC)cc1 | 7.7 | 5.47 | 7.04
O=C(Nc1cccc(C(F)(F)F)c1)c1cccc2nc(C(F)(F)F)[nH]c12 | 19.4 | 24.2 | 15
CC(=O)Nc1ccc(CN2CCC(NC(=O)c3ccc(-c4cccc(F)c4)s3)CC2)cc1 | 1.73 | 0.06 | 0.34
C[C@@H]([C@@H](CCCCc1ccccc1)C(=O)N[C@H](C(=O)Nc1cccnc1)C(C)(C)C)N(O)C=O | 0.14 | -1.56 | 2.12
CCNC(=O)CCc1cccc(Br)c1 | -1.73 | -1.52 | -1.62
CC(C)(C)OC(=O)N[C@@H](CS(=O)(=O)CCNC(=N)COCc1ccccc1)C(=O)OC(C)(C)C | 7.09 | 6.29 | 5.74
COc1ccc(Nc2nccc(N3CCC(NS(=O)(=O)c4ccc(NC(C)=O)cc4)C3)n2)cc1 (centres undefined) | 2.99 | 2.85 | 3.38
COc1ccc(-c2cccc(CNC3CCN(CC4Cn5c(=O)ccc6ccc(F)c4c65)CC3)c2)cc1 (centres undefined) | 10.7 | 10 | 8.16
COc1ccc2nccc([C@@H](O)CN3CCC(NCc4cc5sccc5nc4C(F)(F)F)CC3)c2c1 | 3.75 | 1.89 | -4.21
